Measurements from the supplement of paper PMC10849652.
About 8,800 targets were measured; listed, in parts, are those with a hit and a random draw of the rest. About 0.5% of all pairs of compound and target were hits.

Tests used:
Experiment in all cases: log2 fold change, soluble protein after heating vs DMSO (PISA); higher = thermal stabilisation; K562 lysate, 10 uM; active = over 0.2 and 3.5 SD of the protein, either way, in both replicates (recomputed)
lapatinib = compound: CS(=O)(=O)CCNCc1ccc(-c2ccc3ncnc(Nc4ccc(OCc5cccc(F)c5)c(Cl)c4)c3c2)o1 [lapatinib]
Procedure, shortened: (§1)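 A 30 min treatment with 10 μM compound was applied to crude K562 extract at 1 mg/mL protein in PBS pH 7.4 with 1 mM MgCl2. Heating for 3 min spanned 48°C-58°C, after which aliquots were pooled, adjusted to 0.5% NP-40 at 4°C and spun at 21,000xg for 90 min. TMTpro 16plex LC-MS/MS of the supernatant, with channel sums equalised, gave values recorded as log-two fold change in thermal stability against solvent controls, from duplicates.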

pictilisib = compound: CS(=O)(=O)N1CCN(Cc2cc3nc(-c4cccc5[nH]ncc45)nc(N4CCOCC4)c3s2)CC1 [pictilisib]
Procedure, shortened: as §1

crizotinib = compound: C[C@@H](Oc1cc(-c2cnn(C3CCNCC3)c2)cnc1N)c1c(Cl)ccc(F)c1Cl [crizotinib]
Procedure, shortened: as §1

[1] = compound: C[C@H](C1=CC=C(C=C1)C(=O)NC2=C3C=CNC3=NC=C2)N
Procedure, shortened: as §1

duvelisib = compound: C[C@H](Nc1ncnc2nc[nH]c12)c1cc2cccc(Cl)c2c(=O)n1-c1ccccc1 [duvelisib]
Procedure, shortened: as §1

gandotinib = compound: Cc1cc(Nc2cc(CN3CCOCC3)c3nc(C)c(Cc4ccc(Cl)cc4F)n3n2)n[nH]1 [gandotinib]
Procedure, shortened: as §1

tozasertib = compound: Cc1cc(Nc2cc(N3CCN(C)CC3)nc(Sc3ccc(NC(=O)C4CC4)cc3)n2)n[nH]1 [tozasertib]
Procedure, shortened: as §1

doramapimod = compound: Cc1ccc(-n2nc(C(C)(C)C)cc2NC(=O)Nc2ccc(OCCN3CCOCC3)c3ccccc23)cc1 [doramapimod]
Procedure, shortened: as §1

bafetinib = compound: Cc1ccc(NC(=O)c2ccc(CN3CC[C@H](N(C)C)C3)c(C(F)(F)F)c2)cc1Nc1nccc(-c2cncnc2)n1 [bafetinib]
Procedure, shortened: as §1

[2] = compound: Cc1cccc(CC(=O)N2CCc3c2ccc(-c2cn(C)c4ncnc(N)c24)c3F)n1
Procedure, shortened: as §1

Measured: log2 fold change

TPP2 (UniProt Q5VZU9)
inactive: lapatinib -0.023 | pictilisib 0.069 | crizotinib -0.057 | duvelisib 0.02 | gandotinib 0.104 | tozasertib -0.087 | doramapimod -0.029 | bafetinib -0.044 | [2] 0.137
active: [1] -0.309

TRNAU1AP (UniProt Q9NX07)
inactive: lapatinib 0 | pictilisib -0.091 | crizotinib -0.019 | [1] -0.221 | duvelisib -0.058 | gandotinib 0.042 | tozasertib -0.018 | doramapimod 0.031 | bafetinib -0.001 | [2] 0.061

UBXN6 (UniProt Q9BZV1)
inactive: lapatinib -0.075 | pictilisib -0.048 | crizotinib 0.004 | [1] -0.014 | duvelisib -0.028 | gandotinib -0.018 | tozasertib 0.008 | doramapimod 0.017 | bafetinib 0.033 | [2] -0.023

TMPO (UniProt P42166)
inactive: lapatinib 0.018 | pictilisib -0.012 | crizotinib 0.016 | [1] -0.179 | duvelisib 0.023 | gandotinib -0.048 | tozasertib 0.016 | doramapimod -0.017 | bafetinib -0.021 | [2] 0.034

UBE4A isoform 2 (UniProt Q14139)
inactive: lapatinib -0.019 | pictilisib -0.007 | crizotinib -0.059 | [1] -0.009 | duvelisib 0.016 | gandotinib -0.15 | tozasertib 0 | doramapimod 0.004 | bafetinib -0.054 | [2] 0.043

TBC1D2B (UniProt Q9UPU7)
inactive: lapatinib 0.076 | pictilisib 0.006 | crizotinib 0.041 | [1] 0.007 | duvelisib 0.027 | gandotinib -0.096 | tozasertib -0.005 | doramapimod 0.007 | bafetinib -0.057 | [2] 0.052

UBE3C (UniProt Q15386)
inactive: lapatinib -0.004 | pictilisib -0.029 | crizotinib -0.055 | [1] -0.039 | duvelisib 0.007 | gandotinib -0.075 | tozasertib 0 | doramapimod 0.038 | bafetinib -0.036 | [2] 0.021

TESC (UniProt Q96BS2)
Chain of UniProt Q96BS2 (Q96BS2 whole entry, looked up): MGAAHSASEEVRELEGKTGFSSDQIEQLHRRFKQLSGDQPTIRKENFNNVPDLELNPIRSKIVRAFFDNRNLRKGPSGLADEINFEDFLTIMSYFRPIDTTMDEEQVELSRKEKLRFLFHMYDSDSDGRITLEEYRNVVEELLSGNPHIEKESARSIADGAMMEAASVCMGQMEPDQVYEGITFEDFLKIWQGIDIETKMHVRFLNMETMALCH
inactive: lapatinib -0.03 | pictilisib -0.122 | crizotinib 0 | [1] -0.095 | duvelisib 0.026 | gandotinib -0.066 | tozasertib 0.026 | doramapimod 0.073 | bafetinib 0.048 | [2] 0.037

TBL3 (UniProt Q12788)
inactive: lapatinib -0.022 | pictilisib -0.027 | crizotinib -0.017 | [1] -0.028 | duvelisib -0.009 | gandotinib -0.05 | tozasertib -0.008 | doramapimod -0.024 | bafetinib -0.019 | [2] 0.04

TMEM263 (UniProt Q8WUH6)
inactive: lapatinib 0.149 | pictilisib 0.015 | crizotinib 0.06 | [1] -0.072 | duvelisib 0.02 | gandotinib 0.178 | tozasertib -0.066 | doramapimod 0.112 | bafetinib -0.028 | [2] 0.208

TGOLN2 isoform 7 (UniProt O43493)
Chain of UniProt O43493 (O43493 whole entry, looked up): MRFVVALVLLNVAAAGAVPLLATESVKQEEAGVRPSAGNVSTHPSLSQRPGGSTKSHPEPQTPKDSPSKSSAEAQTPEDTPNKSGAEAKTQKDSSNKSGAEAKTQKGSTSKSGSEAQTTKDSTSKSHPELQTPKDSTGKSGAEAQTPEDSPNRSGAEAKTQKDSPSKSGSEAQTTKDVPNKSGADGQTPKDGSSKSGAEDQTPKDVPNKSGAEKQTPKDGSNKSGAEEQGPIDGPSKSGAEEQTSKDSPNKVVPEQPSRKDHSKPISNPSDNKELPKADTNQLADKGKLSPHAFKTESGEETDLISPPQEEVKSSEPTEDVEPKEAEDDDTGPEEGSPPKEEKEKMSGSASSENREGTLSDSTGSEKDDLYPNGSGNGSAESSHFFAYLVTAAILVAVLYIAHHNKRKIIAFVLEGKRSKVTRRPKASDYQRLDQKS
inactive: lapatinib -0.007 | pictilisib 0.001 | crizotinib 0.045 | [1] -0.051 | duvelisib 0.021 | gandotinib 0.034 | tozasertib -0.065 | doramapimod -0.03 | bafetinib 0.032 | [2] 0.034

TUT4 (UniProt Q5TAX3)
inactive: lapatinib -0.003 | pictilisib -0.041 | crizotinib 0 | [1] -0.064 | duvelisib 0.006 | gandotinib -0.001 | tozasertib 0.047 | doramapimod -0.023 | bafetinib -0.039 | [2] 0.15

TRIM44 (UniProt Q96DX7)
inactive: pictilisib -0.11 | crizotinib -0.018 | [1] 0.04 | duvelisib 0.007 | gandotinib 0.01 | tozasertib -0.04 | doramapimod 0.013 | bafetinib 0.031 | [2] -0.075
active: lapatinib -0.242

UBE3B (UniProt Q7Z3V4)
inactive: lapatinib -0.019 | pictilisib 0.025 | crizotinib -0.027 | [1] -0.174 | duvelisib 0.136 | gandotinib -0.17 | tozasertib -0.005 | doramapimod 0.083 | bafetinib -0.082 | [2] 0.203

TMPO (UniProt P42167)
inactive: lapatinib 0.053 | pictilisib 0.029 | crizotinib 0.059 | [1] 0.047 | duvelisib -0.039 | gandotinib -0.033 | tozasertib 0.035 | doramapimod -0.037 | bafetinib 0.005 | [2] -0.04

TUBGCP4 (UniProt Q9UGJ1)
Chain of UniProt Q9UGJ1 (Q9UGJ1 whole entry, looked up): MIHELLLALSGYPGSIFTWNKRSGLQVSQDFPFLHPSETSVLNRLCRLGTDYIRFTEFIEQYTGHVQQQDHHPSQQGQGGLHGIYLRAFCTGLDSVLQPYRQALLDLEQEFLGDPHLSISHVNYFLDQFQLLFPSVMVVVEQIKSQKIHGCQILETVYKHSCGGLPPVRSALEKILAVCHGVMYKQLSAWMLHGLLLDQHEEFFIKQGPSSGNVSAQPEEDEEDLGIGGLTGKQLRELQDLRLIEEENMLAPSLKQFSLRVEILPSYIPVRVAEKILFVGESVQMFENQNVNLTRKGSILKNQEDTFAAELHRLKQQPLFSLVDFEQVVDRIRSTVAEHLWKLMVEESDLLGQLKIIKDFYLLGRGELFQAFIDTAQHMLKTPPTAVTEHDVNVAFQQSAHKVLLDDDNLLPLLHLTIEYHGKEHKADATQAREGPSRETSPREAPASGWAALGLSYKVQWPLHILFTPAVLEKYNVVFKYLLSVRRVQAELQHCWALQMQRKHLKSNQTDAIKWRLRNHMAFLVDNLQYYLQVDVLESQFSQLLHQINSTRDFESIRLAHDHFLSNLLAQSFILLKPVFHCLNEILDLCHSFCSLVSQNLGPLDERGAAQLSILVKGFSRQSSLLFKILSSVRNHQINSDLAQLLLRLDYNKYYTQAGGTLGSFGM
inactive: lapatinib -0.022 | pictilisib 0.011 | crizotinib -0.012 | [1] -0.007 | duvelisib 0.03 | gandotinib -0.125 | tozasertib -0.022 | doramapimod -0.041 | bafetinib -0.076 | [2] 0.019

TPM3 isoform 2 (UniProt P06753)
Chain of UniProt P06753 (P06753 whole entry, looked up): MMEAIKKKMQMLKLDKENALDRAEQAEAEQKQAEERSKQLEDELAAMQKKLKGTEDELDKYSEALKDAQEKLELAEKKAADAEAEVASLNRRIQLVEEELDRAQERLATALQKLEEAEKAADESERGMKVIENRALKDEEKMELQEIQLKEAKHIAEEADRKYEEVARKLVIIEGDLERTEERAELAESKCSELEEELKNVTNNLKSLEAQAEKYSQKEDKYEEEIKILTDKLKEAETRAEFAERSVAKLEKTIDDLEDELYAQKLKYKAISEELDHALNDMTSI
inactive: lapatinib -0.012 | pictilisib 0.021 | crizotinib 0.093 | [1] 0.095 | duvelisib 0.003 | gandotinib -0.169 | tozasertib 0.067 | doramapimod 0.02 | bafetinib 0.055 | [2] -0.152

TTC5 (UniProt Q8N0Z6)
inactive: lapatinib 0.039 | pictilisib -0.021 | crizotinib -0.053 | [1] -0.064 | duvelisib 0.032 | gandotinib -0.048 | tozasertib 0.076 | doramapimod 0.007 | bafetinib -0.052 | [2] 0.04

TTI2 (UniProt Q6NXR4)
Chain of UniProt Q6NXR4 (Q6NXR4 whole entry, looked up): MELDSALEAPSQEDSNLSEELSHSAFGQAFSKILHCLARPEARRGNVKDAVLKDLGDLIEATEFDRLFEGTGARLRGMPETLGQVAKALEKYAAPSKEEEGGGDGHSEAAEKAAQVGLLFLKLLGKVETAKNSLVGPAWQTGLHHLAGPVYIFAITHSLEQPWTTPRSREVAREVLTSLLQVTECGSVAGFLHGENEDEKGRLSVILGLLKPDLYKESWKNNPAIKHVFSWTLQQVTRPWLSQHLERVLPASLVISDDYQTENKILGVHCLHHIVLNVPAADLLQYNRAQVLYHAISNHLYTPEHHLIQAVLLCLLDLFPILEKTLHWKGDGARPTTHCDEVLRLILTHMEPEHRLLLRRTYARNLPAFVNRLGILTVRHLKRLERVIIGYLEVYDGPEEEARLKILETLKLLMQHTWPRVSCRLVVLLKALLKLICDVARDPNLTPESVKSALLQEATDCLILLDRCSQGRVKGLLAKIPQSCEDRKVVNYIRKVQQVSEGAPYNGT
inactive: lapatinib -0.033 | pictilisib -0.033 | crizotinib -0.016 | [1] -0.032 | duvelisib -0.018 | gandotinib -0.023 | tozasertib 0.004 | doramapimod -0.023 | bafetinib -0.017 | [2] 0.082

TTF2 (UniProt Q9UNY4)
inactive: lapatinib 0.028 | pictilisib -0.048 | crizotinib -0.104 | [1] -0.052 | duvelisib 0 | gandotinib 0 | tozasertib 0.019 | doramapimod 0.053 | bafetinib -0.02 | [2] 0.102

TTMP isoform 3 (UniProt Q5BVD1)
Chain of UniProt Q5BVD1 (Q5BVD1 whole entry, looked up): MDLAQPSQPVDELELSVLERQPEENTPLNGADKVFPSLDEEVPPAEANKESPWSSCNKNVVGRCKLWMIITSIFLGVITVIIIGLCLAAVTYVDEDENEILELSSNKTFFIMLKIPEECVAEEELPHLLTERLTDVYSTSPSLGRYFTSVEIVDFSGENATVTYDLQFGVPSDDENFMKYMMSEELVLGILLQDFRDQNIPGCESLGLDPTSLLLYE
active: [1] -0.618
inactive: lapatinib -0.1 | pictilisib 0.013 | crizotinib -0.241 | duvelisib 0.138 | gandotinib 0.384 | tozasertib -0.022 | doramapimod 0.137 | bafetinib -0.197 | [2] 0.47

TP53RK (UniProt Q96S44)
Chain of UniProt Q96S44 (Q96S44 whole entry, looked up): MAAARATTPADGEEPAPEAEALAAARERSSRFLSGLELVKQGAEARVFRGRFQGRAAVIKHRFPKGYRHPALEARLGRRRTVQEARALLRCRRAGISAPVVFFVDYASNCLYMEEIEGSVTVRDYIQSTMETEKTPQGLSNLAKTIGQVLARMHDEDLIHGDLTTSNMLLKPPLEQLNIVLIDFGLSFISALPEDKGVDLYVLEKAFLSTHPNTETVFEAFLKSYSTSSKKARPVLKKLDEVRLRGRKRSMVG
inactive: lapatinib -0.011 | pictilisib 0.026 | crizotinib 0.042 | [1] 0.042 | duvelisib -0.029 | gandotinib -0.041 | tozasertib -0.01 | doramapimod -0.029 | bafetinib -0.032 | [2] 0.035

TMEM164 (UniProt Q5U3C3)
active: [1] -0.789
inactive: lapatinib -0.166 | pictilisib 0.186 | crizotinib -0.03 | duvelisib 0.131 | gandotinib 0.27 | tozasertib -0.091 | doramapimod -0.173 | bafetinib -0.05 | [2] 0.512

TRIM33 isoform 2 (UniProt Q9UPN9)
inactive: lapatinib -0.034 | pictilisib 0.008 | crizotinib -0.015 | [1] -0.07 | duvelisib -0.002 | gandotinib -0.023 | tozasertib 0.011 | doramapimod 0.021 | bafetinib -0.038 | [2] 0.056

UBL4A (UniProt P11441)
Chain of UniProt P11441 (P11441 whole entry, looked up): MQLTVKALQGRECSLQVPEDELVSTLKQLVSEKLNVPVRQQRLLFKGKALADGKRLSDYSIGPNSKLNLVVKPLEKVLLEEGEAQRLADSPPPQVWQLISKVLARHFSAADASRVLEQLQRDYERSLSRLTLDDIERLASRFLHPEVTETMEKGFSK
active: [1] 0.253
inactive: lapatinib -0.003 | pictilisib -0.057 | crizotinib 0.112 | duvelisib 0.007 | gandotinib -0.157 | tozasertib 0.076 | doramapimod -0.029 | bafetinib -0.044 | [2] -0.06

TUBA1B (UniProt P68363)
Chain of UniProt P68363 (P68363 whole entry, looked up): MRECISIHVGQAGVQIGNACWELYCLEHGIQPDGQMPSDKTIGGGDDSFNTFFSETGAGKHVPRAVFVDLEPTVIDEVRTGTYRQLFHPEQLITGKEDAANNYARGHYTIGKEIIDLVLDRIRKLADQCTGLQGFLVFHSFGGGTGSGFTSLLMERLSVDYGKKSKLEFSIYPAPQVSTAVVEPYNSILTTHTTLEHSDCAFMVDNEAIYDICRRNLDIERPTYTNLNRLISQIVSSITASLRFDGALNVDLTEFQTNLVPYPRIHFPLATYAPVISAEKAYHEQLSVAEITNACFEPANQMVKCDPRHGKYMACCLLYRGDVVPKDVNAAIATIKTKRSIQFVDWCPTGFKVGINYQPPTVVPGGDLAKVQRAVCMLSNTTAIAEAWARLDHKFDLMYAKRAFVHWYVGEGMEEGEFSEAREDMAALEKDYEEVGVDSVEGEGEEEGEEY
inactive: lapatinib 0.004 | pictilisib 0.001 | crizotinib -0.039 | [1] -0.015 | duvelisib -0.011 | gandotinib 0.022 | tozasertib -0.011 | doramapimod 0.023 | bafetinib -0.025 | [2] 0.002

THAP9 (UniProt Q9H5L6)
inactive: lapatinib -0.035 | pictilisib -0.154 | crizotinib -0.203 | duvelisib 0.012 | gandotinib 0.429 | tozasertib -0.045 | doramapimod 0.009 | bafetinib -0.007 | [2] 0.323
active: [1] -0.675

TBRG4 (UniProt Q969Z0)
inactive: lapatinib -0.021 | pictilisib -0.039 | crizotinib -0.031 | [1] 0.08 | duvelisib 0.006 | tozasertib 0.038 | doramapimod -0.012 | bafetinib -0.029 | [2] -0.021
active: gandotinib -0.269

TCF12 isoform 3 (UniProt Q99081)
inactive: lapatinib -0.047 | pictilisib 0.055 | crizotinib 0.034 | [1] -0.038 | duvelisib 0.025 | gandotinib 0.056 | tozasertib 0.023 | doramapimod -0.011 | bafetinib -0.11 | [2] -0.001

TJP1 isoform 2 (UniProt Q07157)
Chain of UniProt Q07157 (Q07157 whole entry, looked up): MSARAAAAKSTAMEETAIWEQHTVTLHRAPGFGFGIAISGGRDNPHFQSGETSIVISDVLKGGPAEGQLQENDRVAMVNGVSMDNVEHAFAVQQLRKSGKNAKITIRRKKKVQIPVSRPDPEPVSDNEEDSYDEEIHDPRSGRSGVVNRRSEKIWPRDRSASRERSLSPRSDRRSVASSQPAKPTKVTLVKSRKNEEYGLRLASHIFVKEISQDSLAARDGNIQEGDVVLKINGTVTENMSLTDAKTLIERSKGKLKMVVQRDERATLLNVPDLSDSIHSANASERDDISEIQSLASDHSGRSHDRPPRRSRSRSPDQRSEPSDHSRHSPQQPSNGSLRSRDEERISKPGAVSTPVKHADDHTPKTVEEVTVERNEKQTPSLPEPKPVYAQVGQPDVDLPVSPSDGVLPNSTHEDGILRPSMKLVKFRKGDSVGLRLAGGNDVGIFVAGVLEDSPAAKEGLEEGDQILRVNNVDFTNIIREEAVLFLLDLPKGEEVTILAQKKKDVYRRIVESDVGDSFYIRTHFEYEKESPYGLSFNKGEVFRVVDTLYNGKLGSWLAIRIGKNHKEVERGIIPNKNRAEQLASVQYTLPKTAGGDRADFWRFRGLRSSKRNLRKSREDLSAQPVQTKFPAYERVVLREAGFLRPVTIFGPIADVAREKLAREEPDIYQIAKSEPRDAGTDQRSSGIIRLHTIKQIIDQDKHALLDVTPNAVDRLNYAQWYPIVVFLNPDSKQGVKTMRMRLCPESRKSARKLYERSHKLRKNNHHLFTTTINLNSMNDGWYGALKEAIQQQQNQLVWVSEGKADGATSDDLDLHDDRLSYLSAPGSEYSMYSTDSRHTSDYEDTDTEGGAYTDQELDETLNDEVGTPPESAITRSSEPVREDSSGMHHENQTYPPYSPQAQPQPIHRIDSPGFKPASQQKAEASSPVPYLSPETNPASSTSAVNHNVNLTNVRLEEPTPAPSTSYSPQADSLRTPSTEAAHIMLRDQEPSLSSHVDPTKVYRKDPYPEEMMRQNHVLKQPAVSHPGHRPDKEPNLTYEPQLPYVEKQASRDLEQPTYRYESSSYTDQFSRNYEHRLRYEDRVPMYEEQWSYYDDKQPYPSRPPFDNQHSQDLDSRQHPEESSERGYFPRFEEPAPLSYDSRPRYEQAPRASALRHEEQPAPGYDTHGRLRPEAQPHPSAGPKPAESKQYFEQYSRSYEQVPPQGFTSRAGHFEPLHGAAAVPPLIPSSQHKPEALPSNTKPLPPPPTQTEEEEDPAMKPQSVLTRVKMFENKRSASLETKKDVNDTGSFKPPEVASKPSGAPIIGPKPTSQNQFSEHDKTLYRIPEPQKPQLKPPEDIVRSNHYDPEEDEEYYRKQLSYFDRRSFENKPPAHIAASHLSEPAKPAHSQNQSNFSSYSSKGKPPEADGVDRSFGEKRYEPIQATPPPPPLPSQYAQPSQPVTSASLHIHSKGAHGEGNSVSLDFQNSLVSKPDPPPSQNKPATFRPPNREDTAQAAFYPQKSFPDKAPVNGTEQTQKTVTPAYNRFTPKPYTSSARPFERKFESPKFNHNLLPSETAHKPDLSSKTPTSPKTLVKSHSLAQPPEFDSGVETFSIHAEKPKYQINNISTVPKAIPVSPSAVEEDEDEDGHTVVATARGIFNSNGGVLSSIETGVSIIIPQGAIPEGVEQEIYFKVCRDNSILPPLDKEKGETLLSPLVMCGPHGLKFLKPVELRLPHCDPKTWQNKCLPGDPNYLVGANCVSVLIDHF
inactive: lapatinib -0.015 | pictilisib -0.028 | crizotinib 0.016 | [1] -0.065 | duvelisib -0.014 | gandotinib 0.075 | tozasertib -0.002 | doramapimod 0.014 | bafetinib -0.062 | [2] 0.111
